# Assay outcomes from PubChem.
# In the library only some 19% were active in any assay of this set; here they are far more common.
# CHX counter = counter-screen hit for Shiga toxin inhibitors, cycloheximide; cell reporter, cycloheximide protein synthesis inhibition counterscreen; max response, %; hit rate 12% among 300,000; in the data active = max response mostly above about 13%, no sharp cut-off; inactive = mostly below about 14%; note: read at 38.3 µM for the half of the compounds with a filed dose; 0% is about no effect
# Pf growth 48h = P. falciparum growth inhibition at 48 hours (one generation) | P. falciparum luciferase growth in erythrocytes, 48 h | Potency, µM (doses to about 28.7 µM), inactives show at the top dose activity change, negative = inhibition, hits mostly inhibitors | hit rate 5.9% among 310,000 | AID 504832; note: potency is the fitted concentration of half-maximal effect; % is set by controls: 0 for no effect and ±100 for the full control effect
#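 Read-out is firefly luciferase luminescence from an integrated reporter in P. falciparum, so falling signal marks reduced parasite growth. Infected erythrocytes were at 2% hematocrit and 0.1% parasitemia (final) in Albumax-supplemented RPMI 1640.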
# Pf growth 96h = P. falciparum growth inhibition at 96 hour, primary screen for plastid delayed-death inhibitors | hit rate 6.9% among 320,000 | Potency, µM (series often up to 28.7 µM), without a hit: top-dose activity change, negative = inhibition, actives largely listed as inhibitors | P. falciparum luciferase reporter growth, 96 h; note: potency is the fitted concentration of half-maximal effect; % is set by controls: 0 for no effect and ±100 for the full control effect
#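 Readout is luminescence from an integrated firefly luciferase in P. falciparum. Red cells, 2% hematocrit and 0.05% parasitemia final, were cultured with compound through two parasite generations (96 hours) at 37 C, 5% CO2.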
# Marburg entry inh = Marburg virus entry inhibition; Potency, µM (titrated, usually from 37.8 µM), for the others: at the top dose activity change, negative = inhibition, actives largely listed as inhibitors; hit rate 1.8% among 300,000; AID 540276; Marburg virus pseudotyped entry inhibition, cell reporter; calls by dose curve; tested in HEK293 cells; note: potency is the fitted concentration of half-maximal effect; % is set by controls: 0 for no effect and ±100 for the full control effect
# Shiga toxin inh = blocks Shiga toxin action in Vero cells. Vero cells, Shiga toxin protein synthesis inhibition reporter. inhibition, % at 38.7 µM. hit rate 9.2% among 290,000; in the data active = inhibition mostly above about 28%, no sharp cut-off; inactive = mostly below about 43%; note: 0% is about no effect
# Lassa entry inh = inhibitors of Lassa virus binding or cell entry; Lassa virus pseudotype entry inhibition, cell reporter; hit rate 1.2% among 300,000; AID 540256; Potency, µM (highest dose often 37.9 µM), for the others: at the top dose activity change, negative = inhibition, usual class: inhibitors; calls by dose curve; tested in HEK293 cells; note: potency is the fitted concentration of half-maximal effect; % is set by controls: 0 for no effect and ±100 for the full control effect; nearly all actives have a fitted effect of over 50% in size
# Starred values were filed as active, the others as inactive; i = inactive; ? = inconclusive; / = no result shown; [ ] = another dose, or the depositor's remark. Unless noted, calls come from the whole dose curve; as a rule, active = well fitted inhibition curve with a large enough effect; inconclusive = small, poorly fitted or top-dose-only effect, or another doubt; inactive = no such curve, though single readings can be large or run the other way.
SMILES,CHX counter,Pf growth 48h,Pf growth 96h,Marburg entry inh,Shiga toxin inh,Lassa entry inh
Oc1ccc(-c2csc(Nc3ncccn3)n2)cc1,39.2*,377.0%,4.15µM*,?,122.4*,?
Cc1cc(C)n(C(=O)CSc2nc3ccccc3o2)n1,17.9*,10.7%,?,2.8%,11.7,13.5%
CCCN(CCC)CCNC(=O)CN1C(=O)COc2ccc(S(=O)(=O)N3CCC(C)CC3)cc21,/,/,/,0.4%[46.1 µM],/,0.3%[46.1 µM]
CCNCc1ccc(OCc2ccccc2F)c(OC)c1,2.6,35.3%,?,/,31.1,/
CCCCn1nc2cc(C(=O)NCc3cc(C(F)(F)F)cc(C(F)(F)F)c3)ccc2c1OCC,-3.3,?,21.7%,/,7.2,/
Cc1cccc(NC(=O)CSc2nc3ccccc3c3nc(CCc4c(C)n[nH]c4C)nn23)c1,-0.7,7.38µM*,18.9%,18.3µM*,-17.7,?
COc1ccccc1N1CCN(C(=O)C2CCCN(S(=O)(=O)c3ccc4c(c3)oc(=O)n4C)C2)CC1 (configuration not stated),9.3,11.7µM*,52.7%,?,-6.0,?
c1ccc(OCCCCN2CCCCC2)cc1,-1.8,-0.8%,27.1%,19.4%,-1.9,?
CC(C)(C)c1ccc(S(=O)(=O)N2CCN(C(=O)C3CCC3)CC2)cc1,0.7,?,?,4.47µM*,5.9,?
Cc1ccn2c(NC(=O)c3ccccc3)c(-c3ccccc3)nc2c1,1.5,6.4%,-23.7%,-2.6%,18.0,-9.2%
CN1CCN(c2ccc(NC(=O)C(C)(c3ccccc3)c3ccccc3)cc2)CC1,-1.1,13.1µM*,?,1.0%,7.4,/
COc1ccccc1/C=C(/C#N)C(=O)O,5.6,4.5%,1.0%,/,-5.0,/
CC(=O)c1cccc(NC(=O)N2CCCC2C(=O)NCc2ccc3c(c2)OCO3)c1 (configuration not stated),-1.8,?,13.1µM*,-4.0%[46.1 µM],-8.5,7.2%[46.1 µM]
CCc1nc(SCC(=O)NCC2CCCO2)c2c(=O)n(C)c(=O)n(C)c2n1 (configuration not stated),-2.1,0.7%,7.2%,/,0.5,/
c1ccc(-c2nc3ccccc3o2)nc1,42.2*,98.5%,/,?,51.1*,1.6%
CCCc1nc2ccc(NC(C)=O)cc2c(=O)n1Cc1cccc(Cl)c1,-2.8,?,2.1%,?,-0.5,-22.7%[46.1 µM]
Oc1c(Br)cc(Br)cc1-c1nc2ccccc2s1,/,/,/,/,/,2.9%[46.1 µM]
CCOP(=O)(OCC)/C(=N/OC(=O)c1ccc(Cl)cc1Cl)C(N)=O,-2.4,1.2%,13.0%,27.0%[46.1 µM],9.4,?
CC(C)OC(=O)C(C)Oc1ccc(C(=O)NCCc2ccccc2)cc1 (configuration not stated),24.8*,64.3%,8.6%,?,40.0*,6.0%
N#Cc1ccccc1COC(=O)c1ccc2c(c1)OCCO2,/,82.2%,59.0%,19.3%[46.1 µM],/,?
O=[N+]([O-])c1cccc(C(=Nc2cccc(Cl)c2)NO)c1,-3.0,11.9%,6.1%,-20.2%,-5.6,0.5%
CCOC(=O)OCC(=O)C1(O)CCC2C3CCC4=CC(=O)CCC4(C)C3C(O)CC21C (configuration not stated),/,/,/,?,/,8.9%[46.1 µM]
Cc1cc(C(=O)CN2C(=O)NC3(CCCCC3)C2=O)c(C)n1C,38.5*,23.6%,41.3%,/,44.8*,/
COc1cc(OC)nc(NC(=O)NS(=O)(=O)c2ccccc2Cl)n1,-0.6,24.7%,54.4%,13.3%[46.1 µM],-5.6,-0.7%
CCCOc1ccc(/C=N/O)cc1,11.0,34.8%,0.0%,?,32.5,?
SMILES,CHX counter,Pf growth 48h,Pf growth 96h,Marburg entry inh,Shiga toxin inh,Lassa entry inh
O=C1c2ccccc2C(=O)N1CCCc1c[nH]c2ccc(Cl)cc12,14.4*,29.7%,37.0%,?,-8.4,?
COc1ccc(C(=O)COC(=O)Cn2c(C)csc2=O)c(OC)c1,/,37.2%,68.1%,-1.2%,/,10.2%
CCOc1ccc(N=C2NC(=O)C(CC(=O)Nc3ccccc3)S2)cc1 (configuration not stated),7.0,8.28µM*,4.6%,/,1.3,/
c1ccc(-c2ccc(CN3C[C@@H]4C(c5ccccc5)C5(c6cccnc6)CC4(C5)[C@H]3c3ccccc3)cc2)cc1 (some centres not stated),-1.6,2.94µM*,4.15µM*,/,-9.7,/
Cc1cc(C)cc(N(CC(=O)NC2CCCCC2)C(=O)CCCC(=O)Nc2ccccn2)c1,-3.4,?,8.1%,?,11.7,?
Oc1ccccc1OCc1nc2ccccc2s1,35.1*,155.6%,9.0%,?,142.6*,-14.2%
COc1cc(NC(=O)Cc2ccccc2)ccc1NC(=O)c1ccco1,14.1,35.8%,?,25.2%,18.8,0.0%
CCOc1cc(CNC(C)(C)CO)cc(Br)c1OCc1ccc(Cl)cc1Cl,-2.7,?,9.28µM*,18.3µM*,-17.3,?
COc1ccc(C(C(=O)NCc2ccccc2)N(C(=O)c2snc(C(N)=O)c2N)C2CCCC2)cc1 (configuration not stated),-2.1,14.7µM*,66.8%,-7.5%[46.1 µM],11.7,1.7%
COc1ccccc1OCCNC1CCCC1,5.7,/,-16.1%,-17.5%,9.8,-5.4%
O=C1CCC([N+](=O)[O-])C(c2ccc(C(F)(F)F)cc2)N1 (configuration not stated),/,/,/,14.7%,/,26.3%
COc1ccc(CCNC(=O)c2cc(S(=O)(=O)N3CCOCC3)cn2C)cc1OC,0.9,17.4%,7.38µM*,/,-6.3,/
Cc1ccc(OC(=O)c2cc(-c3ccccc3)nc3ccc(C)cc23)cc1,/,/,/,-9.6%[46.1 µM],/,8.3%[46.1 µM]
COc1ccc(-n2c(SCC(N)=O)nnc2-c2ccc(NS(=O)(=O)c3ccc(C)cc3)cc2)cc1,-3.1,/,10.4µM*,0.2%,-10.7,6.1%
O=C(c1cc(-c2ccccc2)nc2ccccc12)N1CCN(c2ccccn2)CC1,1.0,0.0%,1.5%,?,10.6,11.3%
O=C(N/N=C/c1cccnc1)c1ccc(NC(=O)c2cccc(Cl)c2)cc1,-1.0,?,24.8%,20.9%[46.1 µM],23.0,1.3%[46.1 µM]
O=C(NCCCN1CCCC1=O)c1ccc2c(=O)n(-c3ccc(F)cc3)c(=S)[nH]c2c1,-4.2,-9.5%,-12.3%,/,31.9,/
O=C(NCc1cccs1)C1CC(c2ccccc2O)=NO1 (configuration not stated),26.5*,25.7%,/,-25.4%,51.2*,-20.7%
CCCCN=Cc1c(C)[nH]n(-c2ccccc2)c1=S,25.3*,29.3%,50.1%,/,33.7,/
Cc1cc(OCC(=O)NNC(=O)c2ccncc2)cc(C)c1Cl,-3.1,?,10.4µM*,/,-9.4,/
N#Cc1cnc(NN)nc1,-1.6,10.4µM*,?,-3.2%,0.8,15.0%
